Compounds with a hit are over-represented: about 6% of the library has one in this group of screens.
Chronic BCR inh: chronic active BCR signaling inhibition | ABC-DLBCL IkBa-CBG/CBR reporter, luminescence ratio, 4 h | Potency, µM (doses to about 46.1 µM), actives largely listed as inhibitors | AID 493014 | actives 0.05% (n = 340,000); active = well fitted inhibition curve with a large enough effect in the signal ratio, with a control signal flat, not every such curve was filed as active; inconclusive = small, poorly fitted or top-dose-only effect, or effect the other way, or a change in a side signal; the % refers to the signal ratio
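Compounds up to 46 uM were incubated four hours with TMD8 cells whose green CBG68 luciferase is fused to IkappaBalpha; red CBR luminescence normalised the signal, and concentration-effect curves were fitted to fusion, red and ratio data.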
D1 PAM: potentiators of human D1 dopamine receptor; HEK293 TREx D1 cells, calcium flux, dopamine EC20 potentiation; potentiation, % at 10 µM; actives 0.036% (n = 360,000); AID 504651; in the data active = potentiation above about 30%
D1 agonist: agonists of human D1 dopamine receptor; HEK293 T-REx D1 cells, calcium flux, agonist mode; activation, % at 2 µM; actives 1% (n = 360,000); in the data active = activation above about 30%
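Inducible HEK293 T-REx D1 cells, force-coupled to calcium signalling, were plated at 4000 cells/well with tetracycline and held overnight at 30 C. After no-wash calcium dye loading, compound-evoked calcium rise over 180 s flagged agonists.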
D3 ag: activates the human D3 dopamine receptor. P35462. D3R DiscoveRx beta-arrestin cells, luminescence, 90 min. max activation, %. actives 0.58% (n = 410,000). AID 652048; in the data active = max activation above about 30%
Target sequence (P35462 whole entry, looked up): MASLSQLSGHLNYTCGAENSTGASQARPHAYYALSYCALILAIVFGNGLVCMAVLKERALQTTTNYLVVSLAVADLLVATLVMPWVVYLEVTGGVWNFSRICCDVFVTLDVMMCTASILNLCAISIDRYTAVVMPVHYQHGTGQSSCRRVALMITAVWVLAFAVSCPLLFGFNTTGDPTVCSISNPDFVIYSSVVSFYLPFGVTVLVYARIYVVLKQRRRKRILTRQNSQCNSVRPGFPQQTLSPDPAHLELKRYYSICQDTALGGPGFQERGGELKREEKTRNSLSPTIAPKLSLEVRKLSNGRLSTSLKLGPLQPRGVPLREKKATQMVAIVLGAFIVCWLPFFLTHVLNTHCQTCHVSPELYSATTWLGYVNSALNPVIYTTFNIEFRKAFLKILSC
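Cells at 1500/well, incubated overnight, then treated with pinned compounds (dopamine as control) for 90 min at 37 degrees C. DiscoveRx reagent added for 30 - 60 minutes at room temperature; luminescence read.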
D1 antag: antagonists of human D1 dopamine receptor; activity change, negative = inhibition, % at 10 µM; P21728; HEK293 TREx D1 cells, calcium flux, dopamine EC80; hits give low values; actives 3.2% (n = 360,000); AID 504652; in the data active = activity change below about -30%
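Inducible Hek293 Trex D1 cells (tetracycline, overnight, 30 C). Calcium dye 30–90 min RT. Antagonist mode: EC80 dopamine added after 180 s compound read.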
D3 antag: D3 dopamine receptor (human) antagonism. max response, negative = inhibition, %. actives 2.5% (n = 360,000). D3R cells, DiscoveRx beta-arrestin luminescence, antagonist mode; hits give low values. P35462. AID 652054; in the data active = max response below about -50%; inconclusive = no clear call, values can overlap the other calls
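Cells expressing the human receptor were seeded at 1500 cells/well, incubated overnight at 37 degrees C in 5% CO2, then exposed to library compounds with dopamine controls for 90 minutes at 37 degrees C before luminescent detection.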
Large screens that a line does not name were inactive; ! = not active in a repeat.

CC(C)CN(CC(C)C)S(=O)(=O)N1CCC(C(=O)NC2CCCCCCC2)CC1	D1 antag -35.6
CC(C)C[C@H](NC(=O)CNC(=O)[C@H](Cc1ccc(O)cc1)NC(=O)[C@H](CO)NC(=O)[C@H](Cc1c[nH]c2ccccc12)NC(=O)[C@H](Cc1cnc[nH]1)NC(=O)[C@@H]1CCC(=O)N1)C(=O)N[C@@H](CCCN=C(N)N)C(=O)N1CCC[C@H]1C(=O)NCC(N)=O (stereo in doubt)	none (no result: Chronic BCR inh, D1 PAM, D1 agonist, D1 antag, D3 antag)
CN(C)CCN1CCN(C2CN(Cc3ccc([N+](=O)[O-])cc3)S(=O)(=O)C2)CC1 (stereo not given)	none (no result: Chronic BCR inh, D1 PAM, D1 agonist, D1 antag)
O=C(CCCc1ccccc1)Nc1ccnn1C1CCN(Cc2ccc(CO)o2)CC1	D1 antag -34
COc1ccccc1C(NC(=O)C1CCN(CCc2ccc(Br)cc2)CC1)c1ccccn1 (stereo not given)	D3 antag inconclusive (no result: Chronic BCR inh, D1 PAM, D1 agonist, D1 antag)
Cc1cc(C)c([N+](=O)[O-])cc1-c1ccc(/C=N/c2c(-c3ccco3)nc3ccccn23)o1	D1 antag -50
CCN(Cc1ccccc1)c1cc2c(c3c1ccn3C)C1CCC2C1 (stereo not given)	D3 antag -55.1 (no result: Chronic BCR inh, D1 PAM, D1 agonist, D1 antag)
COc1ccc(F)cc1C(=O)C1CCCN(Cc2cccn2-c2ccccn2)C1 (stereo not given)	Chronic BCR inh inconclusive, D3 antag inconclusive
CCCCc1ccc(C(=O)Nc2ccc3nc(N(CC)CC)cc(C)c3c2)cc1	none (no result: Chronic BCR inh, D3 antag)
COc1ccccc1CNC(=O)c1ccc(N2CCCC2)c(NC(=O)NCCC(C)C)c1	none (no result: Chronic BCR inh, D3 antag)
C#CCn1cnc2c(cnn2-c2ccc(F)cc2)c1=O	none (no result: Chronic BCR inh, D3 antag)
CCOc1ccc(N(C(=O)c2ccc3c(c2)OCO3)C2C=CS(=O)(=O)C2)cc1 (stereo not given)	none
CCOc1ccc(NC(=O)Cn2c(=O)n(-c3ccccc3)c(=O)c3ccc(C(=O)NCc4ccc5c(c4)OCO5)cc32)cc1	none (no result: Chronic BCR inh, D3 antag)
COC(=O)c1ccc(OS(=O)(=O)c2ccc(NC(C)=O)cc2)cc1	D1 antag -35
COc1cccc(CNS(=O)(=O)c2cnc(N)nc2)c1	none (no result: Chronic BCR inh, D3 antag)
CC(C)C[C@@H](CO)N(Cc1ccccc1)S(=O)(=O)N(Cc1ccccc1)[C@H](CO)CC(C)C	Chronic BCR inh inconclusive, D3 ag 48
O=C(NCCc1c[nH]c2ccccc12)c1ccc([N+](=O)[O-])cc1	D1 antag -49
O=C(c1ccc(COc2ccccc2Br)cc1)N1CCCCCC1	Chronic BCR inh inconclusive, D1 antag -37, D3 antag inconclusive
COc1ccc(Nc2nc(N)c(C(=O)c3ccc(F)cc3)s2)cc1	none
O=S(=O)(c1ccc(OCC(O)CN2CCN(c3ccc(F)cc3)CC2)cc1)N1CCOCC1 (stereo not given)	none
COc1cccc(-c2nnc(NC(=O)c3ccc(Cl)s3)o2)c1	Chronic BCR inh inconclusive, D1 agonist 73, D1 antag -36
O=C(CSc1nc2ccccc2o1)Nc1nc(-c2ccccc2)c(-c2ccccc2)s1	Chronic BCR inh inconclusive, D1 antag -90
CN(Cc1ccccc1)c1cc(Cl)nc(N)n1	D3 ag 38
CCCCn1nnnc1C(c1ccc(OC)cc1)N1CCN(C/C=C/c2ccccc2)CC1 (stereo not given)	D3 antag -107 (no result: Chronic BCR inh, D1 PAM, D1 agonist, D1 antag)
COc1cccc(C(C(=O)NCc2ccccc2)N2CCN(C(=O)C3CCCO3)CC2)c1OC (stereo not given)	D3 antag inconclusive (no result: Chronic BCR inh, D1 PAM, D1 agonist, D1 antag)
O=C(Nc1ccnn1C1CCN(Cc2cc3ccccc3[nH]2)CC1)C1CCOC1 (stereo not given)	D1 antag -32 (no result: D3 ag, D3 antag)
COC(=O)c1ccccc1NC(=O)Cn1c(=O)n(-c2cccc(OC)c2)c(=O)c2c(C)c(C(=O)N(C)C)sc21	Chronic BCR inh inconclusive, D1 antag -35 (no result: D3 antag)
Fc1ccccc1NC(=S)NNc1ncc(C(F)(F)F)cc1Cl	none
O=C(NCCc1csc(-c2cccc(F)c2)n1)c1ccccc1C(F)(F)F	none (no result: Chronic BCR inh, D3 antag)
Cc1ccc(-c2nc3ccc([N+](=O)[O-])cc3[nH]2)cc1	Chronic BCR inh inconclusive
CC(C)c1ccc(NC(=O)c2cnc3sc(N4CCOCC4)nn3c2=O)cc1	none (no result: Chronic BCR inh, D3 antag)
COc1cc(OCC(=O)NC(C)C)cc2c1C(=O)O[C@@H](C)CCCC(=O)CCCCC2	Chronic BCR inh inconclusive
CCOC(=O)c1ccc(N=c2sc(C(=O)OC)cc(=O)n2-c2ccc(C(=O)OCC)cc2)cc1	none
CCc1ccc(CNC(=O)c2sc3nc[nH]c(=O)c3c2C)cc1	none (no result: Chronic BCR inh, D3 antag)
CN(CCN1CCc2ccccc2C1)Cc1nc(Cc2ccccc2F)no1	D3 antag -59
COc1ccc(-n2c(-c3cccc(C)c3[N+](=O)[O-])n[nH]c2=S)cc1	D3 antag -57
CCC1Nc2ncnc(N3CCN(c4ccccc4)CC3)c2N(Cc2ccc(Br)cc2)C1=O (stereo not given)	D3 antag active
O=c1[nH][nH]c2c1C(c1ccc(F)cc1)OC(CCc1ccccc1)C2 (stereo not given)	none (no result: Chronic BCR inh, D1 PAM, D1 agonist, D1 antag)
O=C(Nc1ccc(N2CCOCC2)c(Cl)c1)c1ccc(Cl)cc1	Chronic BCR inh inconclusive, D1 antag -31
COc1ccc(OC)c(CCNC(=O)c2cc3c(-c4ccccc4F)nn(C)c3s2)c1	none (no result: Chronic BCR inh, D3 antag)
COc1cc(NCCCn2ccc(NC(=O)OCc3ccccc3)nc2=O)cc(OC)c1OC	none (no result: Chronic BCR inh, D1 PAM, D1 agonist, D1 antag)
Cc1c(F)cccc1NC(=O)C1CCCN1S(=O)(=O)c1ccc(F)cc1 (stereo not given)	none (no result: Chronic BCR inh, D3 antag)
COc1ccc(N2CCN(C(=O)C(CC(C)C)NS(=O)(=O)c3ccc4nc(C)sc4c3)CC2)cc1 (stereo not given)	none (no result: Chronic BCR inh, D3 antag)
Cc1csc(CNc2ncnc3ccc(-c4ccoc4)cc23)c1	Chronic BCR inh inconclusive, D1 antag -62.5! (no result: D3 ag, D3 antag)
CCN(CC)c1cc(Cl)nc(N)n1	none
CCc1nnc(SCc2cccc(F)c2)c2cc3sc(C)cc3n12	none (no result: Chronic BCR inh, D3 antag)
NC(=S)N/N=C\c1ccccc1OCc1ccccc1	Chronic BCR inh inconclusive, D3 antag -53.8
COc1ccccc1NC(=O)CN1CCC(C(=O)c2ccc(F)cc2)CC1	D3 antag -70.3
CCCCC(=O)Nc1c(C(=O)N2CCN(c3ccccc3)CC2)oc2ccccc12	D1 antag -48 (no result: Chronic BCR inh, D3 antag)
S=c1nc(C2CCCCC2)[nH][nH]1	D1 antag -50
O=C(COc1ccc(Br)cc1CNC1CCCC1)Nc1ccccc1	Chronic BCR inh inconclusive, D1 agonist 34
COc1ccc(C(=O)N=c2sc3cc(Cl)ccc3n2C)cc1	none (no result: Chronic BCR inh, D3 antag)
Cc1cc(C)c(NC(=O)C(C)N2CCCCCC2)c(C)c1 (stereo not given)	none
COc1ccccc1N1CCN(C(=O)C2C3C=CC4(CN(Cc5ccccc5Cl)C(=O)C24)O3)CC1 (stereo not given)	D1 antag -34.6
CCN1CCN(c2ccc(NC(=O)CCc3c(C)nc4c(-c5ccc(F)cc5)c(C)nn4c3C)cc2)CC1	D1 antag -79

Screens as filed in PubChem.
